Our source for the outcome and AC50 values is PubChem BioAssay (EPA / NIEHS).

Where “and” joins values, the source holds several entries; their conditions need not be identical. Equal entries are not always repeated. Calls of active or inactive are those of the source. Rule for the calls: active = hit-call score of the fitted dose curve at least 0.9, where 1 is the maximum; inactive = score below 0.9.

A short description of the test: BSK_MyoF_SRB: Viability Assessment in the BioMAP Diversity Plus: MyoF Assay (AID 2284267). The conditions noted are these: primary human lung fibroblasts. How it is done:
BSK_MyoF is a cell-based, multiplexed-readout assay that uses lung fibroblasts, […], with measurements taken at 24 hours after chemical dosing in a microplate: 96-well plate.BSK_MyoF_SRB is an assay component measured in the BSK_MyoF assay. It measures 0.1% sulforhodamine related to cell death using Sulforhodamine staining technology.Data from the assay component BSK_MyoF_SRB was analyzed at the endpoint, BSK_MyoF_SRB, in the positive analysis fitting direction relative to DMSO as the negative control and baseline of activity. Using a type of viability reporter, gain or loss-of-signal activity can be used to understand protein changes. To generalize the intended target to other relatable targets, this assay endpoint is annotated to the 'cell morphology' intended target family, where the subfamily is 'cell conformation'.
The levels of cell surface (or secreted, indicated by the prefix "s") biomarker endpoints were measured by ELISA. Overt cytotoxicity to cells in confluent adherent cultures (all systems other than the BT system) was assessed by measuring total protein levels using sulforhodamine B (SRB) staining in parallel cultures at the time of biomarker measurements, indicated as SRB endpoints. For proliferation assays for adherent cell types, individual cell types are cultured at sub-confluence and relative cell numbers quantified by SRB staining at time points optimized for each system (48 h: 3C and CASM3C systems; 72 h: BT and HDF3CGF systems; 96 h: SAg system). SRB was performed by staining cells with 0.1% SRB after fixation with 10% TCA and reading wells at 560 nm.Viability and proliferation of PBMC (T cells) was quantified by Alamar Blue reduction for the SAg and BT systems. For PBMC viability (referred to as PBMC Cytotoxicity within the assay endpoint names), cells were plated (75,000/well in a 96-well plate) and then chemical samples added for 1 h before addition of activators, SEB and TSST-1 (20 ng/mL final concentration each). Cells were incubated for 90 h. Then, Alamar Blue (20 uL/well) (Invitrogen, Cat DAL1100) was added for 6 h, and the plates were read with a fluorescence microplate reader at 546/580 nm (excitation/emission). For PBMC proliferation, cells were plated and activated as above but incubated for only 16 h prior to addition of Alamar Blue. Plates were read after 6 h.
As for `CC(C)c1cccc(C(C)C)c1N`, the outcome was inactive.
As for `C=CC(=O)OCC(C)OCC(C)OCC(C)OC(=O)C=C` (stereo not given), the AC50 was 33.2 µM (active).
As for `CC(C)[N+](C)(CCOC(=O)C1c2ccccc2Oc2ccccc21)C(C)C`, the outcome was inactive.
The same measure, in the same setting: to `C=CC(=O)OCCCCCCCC(C)C` belongs “inactive”.
As to `CCCCCCCO`, the result was inactive.
The same measure, in the same setting: to `O=C1CCCCCCCCCCC1` belongs “inactive”.
Consider `Clc1cc(Cl)c(Cl)c(Cl)c1Cl`, for which the AC50 is 20 µM (active).
For the compound `COC(OC)(C(=O)c1ccccc1)c1ccccc1`, the result was inactive.
The same measure, in the same setting: to `CCC1(C)C(=O)N(Cl)C(=O)N1Cl` (stereo not given) belongs “inactive”; to `CC1(C)CC(O)CC(C)(C)N1[O]`, “inactive”.
With `CC(c1cc(C(C)(C)C)cc(C(C)(C)C)c1O)c1cc(C(C)(C)C)cc(C(C)(C)C)c1O`, the outcome was inactive.
With `CCCCCCOC(=O)CCCCC(=O)OCCCCCC`, the outcome was inactive.
On the same count and under the same terms, to `C=CC(=O)NCOCCCC` belongs “inactive”; to `O=C1CCCCCCCCCCCN1`, “inactive”.
Still for that read-out and setting: to `C=CCCCCCCCCC=O` belongs “inactive”.
On to `Nc1cccc(N)n1`, for which the outcome was inactive.
Turning to `C=CC(=O)OCCCCCCOC(=O)C=C`, the AC50 is 20 µM (active).
Regarding `O=C(Cl)c1c(Cl)c(Cl)c(C(=O)Cl)c(Cl)c1Cl`, the result was inactive.
With `COc1ccc(C(=O)/C(Br)=C\C(=O)O)cc1`, the result was inactive.
Same read-out and setting: to `c1ccc2c(c1)[nH]c1ccccc12` belongs “inactive”.
On the same count and under the same terms, to `O=C(Oc1ccccc1)c1ccccc1C(=O)Oc1ccccc1` belongs “inactive”; to `Cc1c(O)cccc1O`, “inactive”.
The same measure, in the same setting: to `CCNc1nc(NC(C)(C)C)nc(OC)n1` belongs “inactive”.
Take `c1ccc2sc(SSN3CCOCC3)nc2c1`: the AC50 is 31.5 µM (active).
For `CCCCCCCCCCCC(C)=O`, the outcome was inactive.
For the compound `C=C(C)C(=O)OCCCCCCCCCCCC`, the outcome was inactive.
With `CC/C=C\CCOC(=O)c1ccccc1O`, the concentration at half-maximal activity (AC50) is 37 µM (active).
With `CCCCCCC=O`, the result was inactive.
Consider `C[N+](C)(C)CCCNS(=O)(=O)C(F)(F)C(F)(F)C(F)(F)C(F)(F)C(F)(F)C(F)(F)C(F)(F)C(F)(F)F`, for which the AC50 is 37.6 µM (active) and 38.7 µM (active).
Take `O=C(O)C(F)(F)C(F)(F)C(F)(F)C(F)(F)C(=O)O`: the result was inactive.
On to `CCOC(=O)/C=C\C(=O)OCC`, for which the result was inactive.
Consider `CC/C=C\C/C=C\C/C=C\CCCCCCCC(=O)OC`, for which the AC50 is 10.4 µM (active).
As to `CCN1CN(CC)CN(CC)C1`, the outcome was inactive.
With `Oc1c(Cl)cc(Cl)c(Cl)c1Cl`, the concentration at half-maximal activity (AC50) is 26.6 µM (active).
Take `CCOC(=O)C1=NOC(c2ccccc2)(c2ccccc2)C1`: the result was inactive.
On the same count and under the same terms, to `CCCCCCCCC(CO)CCCCCC` (stereo not given) belongs “inactive”; to `CC(Cl)COP(=O)(OCC(C)Cl)OCC(C)Cl` (stereo not given), “inactive”; to `Fc1ccc(Br)cc1`, “inactive”.
On the same count and under the same terms, to `CCOC(=O)C1=NN(c2ccc(Cl)cc2Cl)C(C)(C(=O)OCC)C1` (stereo not given) belongs “inactive”; to `CC=C(C)C(C)=O`, “inactive”.

Usually AC50 stands for the concentration at which the activity in the assay is half-maximal.
